# Screening results: PubChem BioAssay, National Center for Advancing Translational Sciences (NCATS)
# An excerpt weighted towards active compounds, which were near 3% of everything screened.
# 12-LOX inh: Primary qHTS assay for inhibitors of human arachidonate 12S-lipoxygenase (ALOX12): Round 2; Polyunsaturated fatty acid lipoxygenase ALOX12 (Homo sapiens), P18054; 1.1% of 580,000 active; purified 12hLO, xylenol orange hydroperoxide absorbance; Potency, µM (series often up to 108 µM), for inactives: at the highest dose activity change, negative = inhibition, hits mostly inhibitors
#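 Purified human 12hLO (150 nM final) in 25 mM Hepes, 0.01% Triton X-100, pH 7.0 was preincubated 15 min at room temperature with compound. Then 40 uM arachidonic acid was added, 30 min. Hydroperoxide was read by Fe-XO absorbance ratio 573/405 nm.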
# VDR inh: Inhibitors of the vitamin D receptor (VDR): qHTS; Potency, µM, for inactives: max response, negative = inhibition, actives largely listed as inhibitors; VDR-SRC2-3 peptide fluorescence polarization, 2 h; AID 504847, 2011; 0.93% of 400,000 active
# Target sequence (P11473 whole entry, looked up): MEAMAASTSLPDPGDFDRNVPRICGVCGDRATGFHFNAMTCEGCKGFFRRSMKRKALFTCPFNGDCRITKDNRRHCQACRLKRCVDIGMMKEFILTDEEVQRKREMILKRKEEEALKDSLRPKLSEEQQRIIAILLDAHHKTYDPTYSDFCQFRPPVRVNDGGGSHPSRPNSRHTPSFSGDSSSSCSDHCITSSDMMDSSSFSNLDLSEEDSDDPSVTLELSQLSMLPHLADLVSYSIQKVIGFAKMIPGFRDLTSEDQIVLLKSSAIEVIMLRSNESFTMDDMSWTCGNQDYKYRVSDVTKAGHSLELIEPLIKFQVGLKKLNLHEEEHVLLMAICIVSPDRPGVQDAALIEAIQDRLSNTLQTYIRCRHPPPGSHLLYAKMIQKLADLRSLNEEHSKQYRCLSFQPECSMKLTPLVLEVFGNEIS
#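 Reagent solutions, kept cold and dark, are dispensed first; compounds are then pinned in at 23 nl, plates briefly spun, and incubated 2 h at ambient temperature. Inhibition of VDR–SRC2-3 peptide binding is read by fluorescence polarization.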
# KAT2A inh: qHTS Assay for Inhibitors of GCN5L2; Potency, µM (highest dose often 58.9 µM), for inactives: at the highest dose activity change, negative = inhibition, usual class: inhibitors; GCN5L2 HAT assay, ThioGlo1 CoA-SH fluorescence; 0.21% of 390,000 active; Histone acetyltransferase KAT2A (Homo sapiens), Q92830
#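 Free CoA generated was detected with ThioGlo1 (50uM) fluorescence at Ex340nm/Em540nm, read immediately and after 20 min at room temperature. Enzyme, 20 nM in HEPES pH 7.5 buffer, saw compounds 15 min before adding 75uM H3(1-25) peptide and 70uM acetyl-CoA.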
# PLK1 PBD block: qHTS for Inhibitors of PLK1-PDB (polo-like kinase 1 - polo-box domain): Primary Screen. 2.8% of 360,000 active. Plk1 PBD binding of FITC phosphopeptide, fluorescence polarization. AID 720504, 2013. Serine/threonine-protein kinase PLK1 (Homo sapiens), P53350. Potency, µM, without a hit: max response, negative = inhibition, actives largely listed as inhibitors; note: series mostly up to about 57 µM; nearly all actives have a fitted effect of over 65% in size
# Active calls of the source: *; ? = inconclusive; . = not tested or not shown; [ ] = remark or other dose. Calls come from the whole dose curve; as a rule, active = well fitted curve in the direction sought with a large enough effect; inconclusive = small, poorly fitted or top-dose-only effect, or another doubt; inactive = no such curve, though single readings can be large; an effect the other way counts as inactive or inconclusive. % is set by controls: 0 for no effect and ±100 for the full control effect; potency is the fitted concentration of half-maximal effect.
SMILES,12-LOX inh,VDR inh,KAT2A inh,PLK1 PBD block
O=S(=O)(NC(c1ccccc1)c1ccccc1)c1cccc2nsnc12,11µM*,.,.,.
O=S(=O)(N[C@H]1CO[C@H]2[C@@H]1OC[C@@H]2n1cc(CC2CCCCC2)nn1)c1cccs1,12%,.,.,.
Cc1ccc(-c2cccc(COc3cnc4c(ccn4CC(=O)O)c3)c2)cc1,-7%[176 µM],.,.,.
COc1ccc(NC(=O)c2cc(Br)c(Br)s2)cn1,13µM*,-2%,-3%,-7%
O=C(O)Cn1ccc2cc(OCC3CCN(C(=O)C4CCCC4)CC3)cnc21,-5%[176 µM],.,.,.
CCSc1nc2c(c(=O)[nH]c(=O)n2C)n1Cc1ccccc1Cl,32µM*,.,.,.
Fc1cccc(Nc2nc(-c3ccccc3)no2)c1,35µM*,.,.,.
CSc1cccc(NC(=O)c2ccc(C)c(F)c2)c1,20%,.,.,.
Nc1nc(N)c2nc(-c3ccccc3)c(N)nc2n1,-17%,8%,?,-12%
Cc1ccc2[nH]c(C)c(CCN(Cc3ccncc3)C(=S)NC(C)(C)C)c2c1,4%,.,.,.
N#Cc1ccccc1,15%,-3%,0%,-18%
Cc1cccc(N2CCN(CC3CCCCC3)CC2)c1C,-12%,-3%,1%,-8%
CCOC(=O)c1cccc(NC(=O)CCc2nnc3ccc(N4CCCCC4)nn23)c1,6%,-3%,2%,-18%
Cc1cc(S(=O)(=O)N(C)C)c(C)cc1Br,14%,.,.,.
O=C(CSc1nnc(-c2cccc(S(=O)(=O)N3CCCC3)c2)n1-c1ccccc1)Nc1ccc(C(=O)O)cc1,-17%,0%,-24%,75µM*
Cc1ccc(S(=O)(=O)CCC(=O)Nc2ccc(Br)cc2C)cc1,-24%,-7%,-27%,.
CCOc1cc(NC(=S)NCC2CCCO2)c(OCC)cc1NC(=O)c1ccccc1F (stereo unspecified),40µM*,6%,-2%,-15%
O=S(=O)(Nc1ccc(O)c2ccccc12)c1ccc(F)cc1,?,?,.,27µM*
CC12CCC(C(=O)N(CSC(=S)N/N=C\c3ccccc3Cl)C1=O)C2(C)C (stereo unspecified),?,-16%,-13%,-22%
O=C1CC(C(=O)NCc2cc3n(n2)CCN(C2CCCCC2)C3)C2(CCCC2)O1 (stereo unspecified),58%,.,.,.
Cc1cc(C)n2nc(C(=O)NCc3ccccc3)nc2n1,0%,1%,-20%,-6%
Cc1cc(C(=O)Nc2ccccc2C(C)C)c2ccccc2n1,3%,.,.,.
C(=N\Nc1cccc2cccnc12)/c1c[nH]c2ccccc12,32µM*,.,.,.
CCCCCOc1ccc(C(=O)CCN2CCOCC2)cc1,?,?,-2%,30µM*
CCC(COC(=O)c1ccccc1)Oc1cc(NCc2ccccc2)c2ncn(C(C)C)c2c1 (stereo unspecified),-28%,79µM*,-14%,-16%
SMILES,12-LOX inh,VDR inh,KAT2A inh,PLK1 PBD block
C=CCN1C(=O)N/C(=C/c2ccc(C)o2)C1=O,-3%,-27%,-18%,?
CCOC(=O)CC(=O)CSc1n[nH]c(=O)[nH]c1=O,-4%,-2%,1%,-10%
NC(=O)C1CCN(C(=O)CCNc2ncnc3nc[nH]c23)CC1,2%,.,.,.
O=C(CSc1ccccn1)c1ccc2c(c1)OCCO2,-31%,.,.,.
CCN(CC)S(=O)(=O)c1ccc(NC(=O)CSc2nc3ccccc3n2CC)cc1,-1%,.,.,.
OC(CCc1cccc(Cl)c1)c1cccs1 (stereo unspecified),-2%,?,-13%,21µM*
CC(C)c1ccc(Nc2nnc(SCC(=O)Nc3ncc(S(=O)(=O)c4ccc([N+](=O)[O-])cc4)s3)s2)cc1,-7%,-17%,-5%,42µM*
CC(=O)N(C)c1ccc(NC(=O)c2ccc3c(c2)nc(C)n3-c2ccccc2)cc1,9%,.,.,.
CCOc1ccc(NC(=O)CN2CCN(CC(=O)c3ccc(OC)c(OC)c3)CC2)cc1,0%,-29%,-5%,19µM*
O=C1CSc2ccc(C(=O)NOCc3ccccc3)cc2N1,-15%,.,.,.
CCC/C(=N\N=C(/CCC)c1ccccc1)c1ccccc1,-2%,.,.,.
O=c1c(-c2ccco2)nc2ccccc2n1/C=C(/c1ccc(C(F)(F)F)cc1)n1c(=O)[nH]c2ccccc21,16µM*,.,.,.
CSc1nc(-c2ccccc2)c(C#N)c(=O)[nH]1,-8%,-24%,-6%,27µM*
CC(=O)Nc1ccc(C23CC4CC(CC(C4)C2)C3)cc1,-26%,-2%,-3%,-2%
O=C(COc1ccc2c(=O)c(-c3ccccc3Cl)coc2c1)Nc1ccccc1Cl,0%,.,.,.
COc1ccc(OC)c(CCNC(=O)CCc2nnc3ccc(N4CCOCC4)nn23)c1,3%,-20%,0%,30µM*
O=C1NCCN2CC3(CCN(C(=O)COc4ccc(F)cc4)CC3)CC12 (stereo unspecified),77%,.,.,.
COc1ccc(C(=O)N2CCc3ccc(C(=O)NC4CCCCC4)cc32)cc1,23%,.,.,.
COc1ccc(S(=O)(=O)n2oc(=O)cc2-c2ccccc2)cc1,?,-13%,4%,-17%
Cn1sc(=O)n(Cc2ccccc2)c1=O,.,5µM*,20µM*,.
COc1ccc(/C=C(\C#N)C(=O)NCCc2ccccc2)cc1OCc1ccccc1,7%,-18%,-5%,-9%
Cc1ccc(S(=O)(=O)C(C#N)c2nc3ccccc3nc2N2CC(C)OC(C)C2)cc1C (stereo unspecified),-53%,1%,-7%,38µM*
COC(=O)c1cc(F)ccc1NC(=O)N1CCc2[nH]cnc2C1c1ccc(Cl)cc1 (stereo unspecified),-8%,.,.,.
S=c1[nH]nc(-c2ccccc2)n1/N=C/c1ccc(Cl)cc1,22µM*,3%,-5%,-23%
O=c1c2ccccc2sn1-c1ccccc1,0.56µM*,4µM*,1µM*,1.1µM*
O=c1[nH][nH]c2c1[C@H](c1ccc(F)cc1)O[C@H](CCC(F)(F)F)C2,-3%,.,.,7.5µM*
Cc1ccc(OCC(=O)Nc2ccc3[nH]ncc3c2)cc1C,14%,.,.,.
Oc1ccc(/C=N/n2c(COc3ccccc3)n[nH]c2=S)cc1O,0%,-18%,-14%,21µM*
O=C(NCC1(COc2cnccn2)C[C@@H](O)[C@@H](O)C1)Nc1cccnc1 (stereo partly specified),25µM*,.,.,.
